According to PubChem BioAssay (Tox21):
Inconclusive results are not listed. A number with no mark means an inactive call. Activity calls are given as the source filed them. Calls follow the shape of the dose curve; as a rule, active = well fitted activation curve with a large enough effect in the repeat runs; inconclusive = weak or mixed curves; inactive = flat fitted curve, though single readings scatter.

Experiment: A CellTox Green Cytotoxicity Assay to monitor cytotoxicity in HepG2 cells - 40 hour (AID 1224879); also: nearly all actives have a fitted effect of over 40% in size
Conditions: CellTox Green fluorescence; series mostly up to 76.8 µM; cytotoxicity increase: at the top concentration
Description: National Center for Advancing Translational Sciences [NCATS]
NIH Chemical Genomics Center [NCGC]
U.S. Environmental Protection Agency [EPA]
National Institutes of Environmental Health Sciences [NIEHS]
National Toxicology Program [NTP]
Cell-based models are critical for drug discovery. Determining the natural cytotoxic effects resulting from test compounds is an essential research activity. A CellTox Green Cytotoxicity Assay to monitor cytotoxicity in real time of continues cell culture during 40 hours of the compound treatment was used to screen Tox21 10K library compounds in HepG2 cells. CellTox Green Cytotoxicity Assay is a nonlytic, homogeneous, biofluorescent method to measure cytotoxicity in cell culture after experimental manipulation. The assay system uses a proprietary asymmetric cyanine dye that is excluded from viable cells but preferentially stains the dead cell's DNA. […] Viable cells produce no appreciable increases in fluorescence. Therefore, the fluorescence signal produced by the binding interaction with dead cell DNA is proportional to cytotoxicity.
The mixture of HepG2 cell suspension and reagents were dispensed at 600cells/6 ul/well in 1536-well tissue culture treated black solid bottom plates using a Multidrop dispenser. After the assay plates were incubated at a 37 C/5% CO2 incubator for 5 hours, 23 nL of compounds dissolved in DMSO, positive and negative controls was transferred to the assay plate by a pintool work station. The plates were incubated at 37 C for 40 hours. The fluorescence intensity were measured at 0h, 8h, 16h, 24h, 32h and 40h time points using ViewLux plate reader during compound treatment.
% is scaled to controls: 0 for no effect and ±100 for the full control effect; potency is read from the fitted curve at half-maximal effect.

SMILES | cytotoxicity increase | Potency
O=C1Cc2cc(Cl)ccc2N1 | -0.189% [at 35.3 µM] | 
CCCCN(CCCC)C(C(N)=O)c1ccc(OC)cc1 (stereo not given) | 29.3% [at 35.3 µM] | 
CCCCCCNC(=O)n1cc(F)c(=O)[nH]c1=O | 1.54% [at 35.3 µM] | 
C=Cc1ccc(S(=O)(=O)O)cc1 |  | 54.9 µM (active)
Cc1ccccc1N=C(N)Nc1ccccc1C | 7.22% | 
CCCCCCCCCCCCCCN(CCO)CCO |  | 13.8 µM (active)
CN1CCCN=C1COC(=O)C(O)(c1ccccc1)C1CCCCC1 (stereo not given) | 1.71% [at 35.3 µM] | 
Cc1cc(O)c(C)c(C)c1O | -0.519% [at 35.3 µM] | 
c1ccc2sc(SN(C3CCCCC3)C3CCCCC3)nc2c1 | -18.1% | 
O=Cc1c2ccccc2c(Cl)c2ccccc12 | 11.9% [at 35.3 µM] | 
CCCCCCCCCI | -14% | 
CCOC(=O)c1ccccc1C(=C1C=C(Br)C(=O)C(Br)=C1)c1cc(Br)c(O)c(Br)c1 | 6.88% [at 35.3 µM] | 
CC1CC(OC(=O)C(O)c2ccccc2)CC(C)(C)N1C (stereo not given) | -16.7% [at 35.3 µM] | 
Cc1ccccc1S | -0.9% [at 35.3 µM] | 
COC(=O)CS | -0.75% | 
NNC(=O)CP(=O)(c1ccccc1)c1ccccc1 | -16.1% [at 35.3 µM] | 
CCCCCC[C@@H](O)C/C=C\CCCCCCCC(=O)OCC(O)CO (stereo not given in full) | 15.1% | 
C=C1C[C@@]23CC[C@H]4[C@@](C)(CCC[C@@]4(C)C(=O)O[C@@H]4O[C@H](CO)[C@@H](O)[C@H](O)[C@H]4O)[C@@H]2CC[C@]1(O[C@@H]1O[C@H](CO)[C@@H](O)[C@H](O[C@@H]2O[C@H](CO)[C@@H](O)[C@H](O)[C@H]2O)[C@H]1O[C@@H]1O[C@H](CO)[C@@H](O)[C@H](O)[C@H]1O)C3 | -0.533% | 
Nc1cccc2c1CN(C1CCC(=O)NC1=O)C2=O (stereo not given) | 0.108% [at 35.3 µM] | 
O=[N+]([O-])c1ccc(Nc2ccc(Nc3ccccc3)c(S(=O)(=O)O)c2)c([N+](=O)[O-])c1 | -6.62% | 

SMILES | cytotoxicity increase | Potency
Cc1ccc(CO)cc1 | 2.11% | 
CCn1cc(C(=O)O)c(=O)c2cc(F)c(N3CCNCC3)cc21 | -10.3% [at 35.3 µM] | 
CCOC(=O)c1ccc(C#Cc2ccc3c(c2)C(C)(C)CCS3)nc1 |  | 0.301 µM (active)
CCCCCCCCN | -2.68% | 
O=[N+]([O-])c1ccc(O/N=C/c2cc(Br)c(O)c(Br)c2)c([N+](=O)[O-])c1 | 13.1% | 
CC(C)=CCC/C(C)=C/CC/C(C)=C/C(=O)OCC(=O)[C@@]1(O)CC[C@H]2[C@@H]3CCC4=CC(=O)C=C[C@]4(C)[C@H]3[C@@H](O)C[C@@]21C | -46.6% [at 35.3 µM] | 
O=c1cc(-c2ccccc2)oc2ccc3ccccc3c12 |  | 17.4 µM (active)
Cc1ccc(OC(=O)c2ccccc2O)cc1 | 18.7% | 
OC[C@H]1O[C@@H](n2cnc3c(=S)nc[nH]c32)[C@H](O)[C@@H]1O | -2.03% [at 35.3 µM] | 
OCCN1CCN(CCCN2c3ccccc3Sc3ccc(Cl)cc32)CC1 |  | 19 µM (active)
C=CC(=O)[O-].C=CC(=O)[O-].[Zn+2] | 0.765% | 
CC1=C(CC=O)C(C)(C)CCC1 | -13.9% | 
C=CCc1ccccc1OCC(O)CNC(C)C (stereo not given) | 3.16% [at 35.3 µM] | 
C=C(C)C(=O)OCCOCCOC(=O)C(=C)C | -2.94% | 
CCCCC(CC)COP(=O)(O)O (stereo not given) | 10.1% | 
CC1CC(C)C(=O)C1=O (stereo not given) | -9.49% | 
CC(=O)c1cc2ccccc2s1 | -2.24% [at 35.3 µM] | 
CC/C=C1/OC(=O)c2ccccc21 | -2.01% | 
O=C(/C=C/c1ccccc1)OCCc1ccccc1 | -1.27% | 
CCOC(C)=O | -16.3% | 
